SW480 rerep: induces DNA re-replication in SW480 colon adenocarcinoma cells | Potency, µM (doses to about 46.1 µM), inactives show top-dose re-replication activation, hits mostly activators | SW480 DNA re-replication, Hoechst DNA content imaging, 48 h | hit rate 1.8% among 340,000; further: potency means the concentration at half of the fitted maximal effect; % of control where 0% means no effect; nearly all actives have a fitted effect of over 55% in size
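DNA re-replication was detected as more nuclei of elevated Hoechst intensity after 48 hr exposure to compound (23 nL pinned per well of 250 cells).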
KB-3-1 cytotox: KB-3-1 parental cell cytotoxicity; hit rate 1.4% among 400,000; Potency, µM (top dose mostly 46.1 µM), most hits filed as cytotoxic; KB-3-1 viability, CellTiter-Glo ATP luminescence, 72 h; AID 1347075; further: potency means the concentration at half of the fitted maximal effect; on the % scale 0 is the no-effect control and ±100 the full control effect; nearly all actives have a fitted effect of over 60% in size
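Here the drug-naive KB-3-1 line serves as comparator for MDR sub-line selectivity; cells received compound titrations, 72 h at 37 °C, then CellTiter-Glo readout.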
MCF10A rerep: induces DNA re-replication in MCF 10a normal breast cells. hit rate 2.9% among 350,000. Potency, µM (titrated, usually from 46.1 µM), inactives show top-dose activity, positive = re-replication, actives largely listed as activators. AID 624296. MCF 10A DNA re-replication, Hoechst nuclear intensity, 48 h; further: potency means the concentration at half of the fitted maximal effect; % of control where 0% means no effect; nearly all actives have a fitted effect of over 50% in size
KCNH2 WT inh: blocks the wildtype human KCNH2 potassium channel; U2OS, BacMam KCNH2, thallium flux FluxOr; stronger effect = lower value; Q12809; activity change, % at 1.84 µM; hit rate 0.37% among 340,000;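 active means maximum activity change below -70%; inconclusive means maximum activity change between -70% and -50%; inactive means maximum activity change above -50%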; further: on the % scale 0 is the no-effect control and ±100 the full control effect
Target sequence (Q12809 whole entry, looked up): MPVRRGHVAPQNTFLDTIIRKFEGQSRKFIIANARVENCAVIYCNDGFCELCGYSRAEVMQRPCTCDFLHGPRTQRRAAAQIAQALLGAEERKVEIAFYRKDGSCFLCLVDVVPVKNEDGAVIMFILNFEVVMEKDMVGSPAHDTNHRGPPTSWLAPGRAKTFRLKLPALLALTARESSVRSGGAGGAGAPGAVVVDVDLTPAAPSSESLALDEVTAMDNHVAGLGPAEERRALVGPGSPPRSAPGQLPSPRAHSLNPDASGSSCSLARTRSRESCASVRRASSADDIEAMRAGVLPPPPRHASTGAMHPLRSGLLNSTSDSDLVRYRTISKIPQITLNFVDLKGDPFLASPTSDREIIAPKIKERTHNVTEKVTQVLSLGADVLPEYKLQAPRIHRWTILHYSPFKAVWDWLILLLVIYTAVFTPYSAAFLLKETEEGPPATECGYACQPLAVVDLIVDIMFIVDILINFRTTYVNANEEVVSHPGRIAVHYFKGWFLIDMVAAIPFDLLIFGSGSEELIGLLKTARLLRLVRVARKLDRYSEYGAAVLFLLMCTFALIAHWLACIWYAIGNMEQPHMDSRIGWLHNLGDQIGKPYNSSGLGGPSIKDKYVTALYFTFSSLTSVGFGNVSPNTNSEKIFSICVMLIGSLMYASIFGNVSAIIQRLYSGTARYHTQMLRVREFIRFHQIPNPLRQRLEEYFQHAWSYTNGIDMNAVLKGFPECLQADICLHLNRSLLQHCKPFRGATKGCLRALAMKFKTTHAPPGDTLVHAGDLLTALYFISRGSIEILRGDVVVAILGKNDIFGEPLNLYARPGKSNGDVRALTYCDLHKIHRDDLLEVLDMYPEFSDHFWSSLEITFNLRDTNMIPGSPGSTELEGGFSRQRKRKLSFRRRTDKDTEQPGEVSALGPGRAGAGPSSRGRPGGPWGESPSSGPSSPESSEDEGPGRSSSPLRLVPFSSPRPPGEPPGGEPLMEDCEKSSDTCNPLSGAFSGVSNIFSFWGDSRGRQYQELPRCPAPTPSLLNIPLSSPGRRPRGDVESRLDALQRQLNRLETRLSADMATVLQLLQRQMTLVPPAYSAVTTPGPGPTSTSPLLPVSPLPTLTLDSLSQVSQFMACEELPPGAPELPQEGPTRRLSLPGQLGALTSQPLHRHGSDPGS
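U2OS cells transduced with wild-type KCNH2 virus are loaded with FluxOr dye for 45 min, and thallium flux is measured in kinetic reads before and after stimulation buffer. Rate constants are normalized to DMSO controls.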
KCNH2 3.1 inh: blocks the human KCNH2 3.1 channel isoform. U2OS KCNH2 3.1, thallium flux FluxOr; stronger effect = lower value. activity change, % (tested at about 1.8 µM). hit rate 0.95% among 340,000;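 active means maximum activity change below -70%; inconclusive means maximum activity change from -70% to -50%; inactive means maximum activity change above -50%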;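 further: thallium influx rate constant from kinetic fluorescence after stimulation buffer; on the % scale 0 is the no-effect control and ±100 the full control effect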
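Measured as rate of thallium-driven FluxOr signal in transduced U2OS cells carrying the 3.1 channel, read kinetically for 2 min upon stimulation; values are rate constants scaled to DMSO control wells.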
KB-V1 MDR tox: KB-V1 MDR subline cytotoxicity; KB-V1 MDR cells viability, CellTiter-Glo, 72 h; Potency, µM (titrated, usually from 46.1 µM), usual class: cytotoxic; hit rate 3.4% among 400,000; AID 1347076; further: potency means the concentration at half of the fitted maximal effect; on the % scale 0 is the no-effect control and ±100 the full control effect; nearly all actives have a fitted effect of over 60% in size
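Potencies derive from concentration-effect curves fitted to normalized luminescence (CellTiter-Glo) of KB-V1 cells treated for 72 h at 37 degrees C in phenol-red-free DMEM containing 10% FBS.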
Active calls of the source: *; i = inactive; ? = inconclusive; . = no result shown. Hits are enriched below; roughly 7.6% of the tested compounds scored in any of these assays. Unless noted, the call rests on the fitted dose curve; in most records, active means well fitted curve in the direction sought with a large enough effect; inconclusive means small, poorly fitted or top-dose-only effect, or another doubt; inactive means no such curve, though single readings can be large; an effect the other way counts as inactive or inconclusive.

SMILES	SW480 rerep	KB-3-1 cytotox	MCF10A rerep	KCNH2 WT inh	KCNH2 3.1 inh	KB-V1 MDR tox
Cc1cc2c(cc1C)CSC(c1ccccc1OC(=O)C(C)(C)C)SC2	7%	i	12µM*	-2	-15	i
Cc1ccnc(Sc2ccc([N+](=O)[O-])cc2[N+](=O)[O-])n1	12µM*	?	?	0	-2	?
CC(=O)NCC1CCCN(C(=O)c2oc3c(F)cccc3c2C)C1 (stereo unspecified)	-8%	i	2%	-16	-126*	i
Cc1noc(C)c1COc1ccccc1C(=O)N1CCN(S(=O)(=O)c2ccccc2F)CC1	2%	i	2%	7	-1	?
CCOc1ccc(-n2c(SC(C)C)nc3c(c2=O)SCC3)cc1	14%	i	19%	-14	3	2.9µM*
COC(=O)c1ccc2c(c1)C(C)(C)C(/C=C/c1ccccc1O)=[N+]2C	5.6µM*	4.5µM*	7.1µM*	0	-10	?
O=Cc1cn(-c2ccccc2)nc1-c1ccc(F)cc1	-2%	i	1%	-9	-14	i
CC(=O)c1c(C)nc2sc3c(=N)n(N)cnc3c2c1-c1ccc(Cl)cc1	-71%	?	10%	-3	4	18µM*
CCc1cccc2c(-c3csc(=NC)n3C)c[nH]c12	?	i	1%	20	9	i
Cc1ccc(F)cc1NC(=O)CSCc1nc2sc(C)c(C)c2c(=O)[nH]1	-17%	i	12%	-3	4	i
Cc1cc(C(F)(F)F)nc(CCNC(=O)C2CCC(=O)N(Cc3cccc(F)c3)C2)n1 (stereo unspecified)	-3%	i	-4%	1	-9	?
O=C(Oc1ccc(NC2=C(Cl)C(=O)c3ccccc3C2=O)cc1)c1ccc([N+](=O)[O-])cc1	-16%	i	-2%	.	-5	i
Cc1ccc(C)c(S(=O)(=O)N2CCCOC2CNC(=O)C(=O)NCCc2ccco2)c1 (stereo unspecified)	?	i	?	11	.	?
CCn1c2ccccc2c2cnc(N=CN(C)C)c(C#N)c21	0%	i	3%	-9	13	7.3µM*
CCOC(=O)c1nn2c(C(F)(F)F)cc(-c3ccc(C)cc3)nc2c1Cl	.	i	.	.	.	i
Cn1nc(C(F)(F)F)c(/C=N/OC(=O)c2ccccc2Cl)c1SCc1ccc(Cl)cc1	-1%	?	?	2	-2	?
COc1nc(C#N)nc(N2CCCC2)n1	.	i	.	.	.	i
CC1CN(CC(O)COC(c2ccccc2)c2ccccc2)CC(C)O1 (stereo unspecified)	?	i	?	5	-4	21µM*
O=C(O)CSc1c2c(nc3cc(C(=O)Nc4cccc(C(F)(F)F)c4)ccc13)CCC2	12%	i	4%	3	-8	i
O=C(NCCc1csc(-c2ccc(Cl)cc2)n1)c1cccs1	.	i	.	.	.	?
Cc1cccc(C)c1NC(=O)Cn1nnnc1N	18%	i	-1%	-4	-91*	?
COc1cccc(NC(=O)C(C)OC(=O)c2n[nH]c3ccccc23)c1 (stereo unspecified)	0%	i	0%	-13	2	i
CCCc1nc2c([nH]1)c(=O)n(C)c(=O)n2C	12%	i	-2%	19	-1	i
COc1ccc(NC(=O)c2csnn2)cc1	.	i	.	.	.	i
NS(=O)(=O)c1ccc(CCN=C(NS(=O)(=O)c2cccs2)c2ccccc2)cc1	-1%	i	-2%	2	-4	i
SMILES	SW480 rerep	KB-3-1 cytotox	MCF10A rerep	KCNH2 WT inh	KCNH2 3.1 inh	KB-V1 MDR tox
CC1(C)S[C@@H]2[C@H](NC(=O)[C@H](NC(=O)N3CCN(S(C)(=O)=O)C3=O)c3ccccc3)C(=O)N2[C@H]1C(=O)O	-1%	.	12%	.	.	.
COc1ccc2c(c1)CCC1=C2NC(=S)NC1c1ccc(N(C)C)cc1 (stereo unspecified)	12%	?	21µM*	-3	10	?
CCn1cc(S(=O)(=O)NCCc2ccccc2OC)cn1	8%	i	-14%	-21	9	i
C=CCn1c(SCC(=O)N2CCN(c3ccccc3)CC2)nnc1-c1ccco1	-5%	i	9%	-1	33	13µM*
CCCN(CCC)c1nc(N)c(C#N)c(CC#N)c1C#N	14%	i	6.5µM*	-4	1	i
Cc1csc(NC(=O)CSc2[nH]c(=O)ncc2C)n1	-3%	i	0%	-2	14	?
CCOC(=O)N1CCN(c2c(NCCCN3CCCCCC3)c(=O)c2=O)CC1	-6%	i	13%	-14	11	?
CCN1C(=O)/C(=C\c2ccncc2)SC1=Nc1ccc(C)c(C)c1	-1%	?	?	11	-10	15µM*
Nc1c(-c2ccc(Cl)cc2)cnc2c(-c3ccccc3)cnn12	11%	i	?	8	-6	i
COc1ccc(CCNS(=O)(=O)CCNC(=O)c2ccc3c(c2)OCO3)cc1OC	-91%	i	-1%	-5	-22	i
CN(C(=O)COc1ccccc1C(=O)Nc1ccccc1)c1ccccc1	.	i	.	.	.	i
COc1ccc(/C=C/C(=O)c2ccccc2)cc1Cn1nnc2ccccc21	?	i	12µM*	-1	-6	21µM*
CCCCOc1ccccc1C1C(C(=O)OC)=C(C)N(C)C(C)=C1C(=O)OC	8%	i	17%	-2	-1	9.2µM*
O=C(c1ccc(-c2ccc(Cl)cc2)o1)N1CCN(c2ccc([N+](=O)[O-])cc2Cl)CC1	8%	i	-12%	-5	-83*	i
O=C(Nc1ccccn1)c1cc(-c2ccc(Cl)s2)nc2ccccc12	-2%	?	21µM*	3	-13	?
COCCNC(=O)Nc1ccc2nc(-c3cccs3)c(-c3cccs3)nc2c1	?	i	23µM*	2	0	i
Cc1cccc(-c2nc(SCC(=O)N(C)c3ccccc3)c3c(=O)n(C)c(=O)n(C)c3n2)c1	.	i	.	.	.	i
Cc1nnc(NC(=O)C2c3ccccc3Oc3ccccc32)s1	?	?	13µM*	-2	-1	i

High-throughput results as filed in PubChem BioAssay.
